# The list shows a part of the results. Active and inactive are the calls of the source.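 Rule for the calls: active = average inhibition reaching 50% or more with the compound at 20 µM; inactive = the rest.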
# Test system: diaphorase (Clostridium kluyveri)
# Experiment: C. kluyveri diaphorase inhibition, resazurin coupling – biochemical, fluorescence intensity, 10 µM NADPH, counter-screen for P. falciparum G6PD inhibitor project, confirmation (AID 504862);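 note: resorufin red fluorescence formed as diaphorase reduces resazurin using NADPH; 0% = DMSO with enzyme and 100% = DMSO without enzyme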
# Settings: diaphorase-coupled resazurin reduction, NADPH 10 uM, at 20 µM, hits give high values
row,SMILES,inhibition
1,O=C(Nc1nnc(S(=O)(=O)N2CCCCCC2)s1)c1cccc(Br)c1,52.1% (active)
2,Cc1ccc(/C=C/C(=O)Nc2ccc([N+](=O)[O-])c(NC(=O)/C=C/c3ccc(C)o3)c2)o1,-11.9% (inactive)
3,CCOC(=O)C1=C(c2ccc(OC)cc2)C(=O)c2ccccc2C1=O,84.4% (active)
4,c1ccc(-c2cn3c(n2)CCc2ccc4cccnc4c2-3)cc1,10.4% (inactive)
5,COc1ccc(OCc2nnc3n2N=C(c2ccccc2)C(CC(=O)O)S3)cc1 (stereo not given),-3.99% (inactive)
6,COc1ccc2c(c1)c(=Cc1ccc(N(C)C)cc1)c1cc(-c3ccccc3)[n+](C)n12,17.5% (inactive)
7,CCN1CCCC1CNC(=O)c1ccc2c(c1)NC(=O)/C(=C\c1ccccc1F)S2 (stereo not given),-2.12% (inactive)
8,Cc1cccc(C(=O)Nc2nnc(S(=O)(=O)N3CCCCCC3)s2)c1,46.7% (inactive)
9,O=C(Nc1nc(-c2ccncc2)cs1)C1COc2ccccc2O1 (stereo not given),-37.4% (inactive)
10,O=C1C=CC(=O)N1c1ccc(N2CCCCC2)cc1,-20% (inactive)
11,Cc1ccc(NC(=O)Cn2sc3ccccc3c2=O)cc1,0.47% (inactive)
12,O=C(CN1CCN(c2ccc(O)cc2)CC1)Nc1cc(S(=O)(=O)N2CCOCC2)ccc1Cl,-6.79% (inactive)
13,C=CCc1ccccc1OCC(=O)N/N=C/c1ccccc1OCC,43.3% (inactive)
14,O=[N+]([O-])c1c(NCCO)cc(Sc2nc3ccccc3s2)c2nonc12,-9.49% (inactive)
15,CCSc1nnc(NC(=O)c2ccc(C)cc2)s1,61.9% (active)
